Test results taken from PubChem BioAssay AID624417 (National Center for Advancing Translational Sciences (NCATS), 2012).
Among all 410,000 compounds or so, about 6,400 (1.6%) were called active. Entries that show only a call come without a potency. Inconclusive results (about 20%) are left out. Calls follow the shape of the dose curve; as a rule, active = well fitted inhibition curve with a large enough effect; inconclusive = small, poorly fitted or top-dose-only effect; inactive = no such curve, though single readings can be large or run the other way. Many of the other results were omitted from the sample, so actives are more common in it than they were.

The molecules below were run against Glucagon-like peptide 1 receptor (Homo sapiens) (UniProt P43220) (assay: qHTS of GLP-1 Receptor Inverse Agonists (Inhibition Mode)). Conditions: HEK293 GLP-1R CRE-luciferase, luminescence, 24 h, GLP-1R form is constitutively active; series mostly up to 38.3 µM.
Glucagon-like peptide 1 receptor (Homo sapiens), sequence (P43220 whole entry, looked up): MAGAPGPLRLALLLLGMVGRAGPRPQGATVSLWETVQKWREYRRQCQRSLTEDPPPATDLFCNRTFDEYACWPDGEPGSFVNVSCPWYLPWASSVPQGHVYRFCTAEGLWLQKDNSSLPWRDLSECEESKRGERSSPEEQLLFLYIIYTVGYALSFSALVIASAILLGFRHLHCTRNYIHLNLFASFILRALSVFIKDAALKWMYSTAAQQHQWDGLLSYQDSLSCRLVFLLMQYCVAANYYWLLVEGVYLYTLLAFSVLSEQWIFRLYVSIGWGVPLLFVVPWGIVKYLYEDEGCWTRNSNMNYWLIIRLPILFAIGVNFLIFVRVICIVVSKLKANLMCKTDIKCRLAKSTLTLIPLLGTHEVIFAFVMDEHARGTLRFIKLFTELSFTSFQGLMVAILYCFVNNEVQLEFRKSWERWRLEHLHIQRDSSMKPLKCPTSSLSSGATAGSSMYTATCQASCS
Method in brief: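 Cells are plated, allowed 12 hours at 37 deg C, then treated with compounds for 24 hr before luciferase detection reagent is added and luminescence is read after 12 min at room temperature. The HEK293 line carries constitutively active GLP-1R with a cAMP-responsive reporter.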
Also: nearly all actives have a fitted effect of over 55% in size.
Potency is read from the fitted curve at half-maximal effect.

Compound | Potency | activity change, negative = inhibition
CCOC(=O)C1(C)CCCN(C(=O)c2cccc(Cl)c2)C1 (stereo not drawn) | inactive | 
Cc1ccc(N(Cc2ccc(C(=O)Nc3ccccc3C(=O)NCc3ccco3)cc2)S(C)(=O)=O)cc1C | inactive | 
CC1=C(C(=O)N(C)C)CC(CC(=O)NCCc2ccccn2)C(=O)N1CCC1=CCCCC1 (stereo not drawn) | inactive | 
CC(OC(=O)c1ccc(NC(=O)CC#N)cc1)C(=O)Nc1ccc(S(=O)(=O)N2CCCC2)cc1 (stereo not drawn) | inactive | 
COc1ccc(-c2c(C#N)cnc(C)c2C)c(O)c1OC | inactive | 
COc1cc(CNc2ncnc3c2ncn3[C@H]2CN(Cc3cccs3)C[C@@H](CO)O2)cc(OC)c1OC | inactive | 
CC(=O)Nc1cccc(-c2cc3nc(NCc4cccnc4)n(C)c(=O)c3s2)c1 | inactive | 
CCCOc1ccc(NC(=O)CC2C(=O)N(c3ccccc3)C(=O)N2Cc2ccco2)cc1 (stereo not drawn) | inactive | 
O=[N+]([O-])c1ccc(CN2CC(N3CCC(c4ccccc4)CC3)CS2(=O)=O)cc1 (stereo not drawn) | inactive | 
Nc1[nH]c(C(=O)c2ccccc2)c(-c2ccncc2)c1C(=O)NCc1cccc2ccccc12 | inactive | 
CC(=O)c1ccc(S(=O)(=O)Nc2ccc(C(=O)NCC(c3ccccc3)N(C)C)cc2)cc1 (stereo not drawn) | inactive | 
COc1cccc(NC(=O)N2CCCC2C(=O)NC2CCCCC2)c1 (stereo not drawn) | inactive | 
COc1ccccc1NC(=O)CC(NCCN(C)C)C(=O)O (stereo not drawn) | inactive | 
O=C1[C@H]2[C@@H](c3ccc(C(F)(F)F)cc3)N[C@]3(CCCN(Cc4ccc(Cl)cc4)C3=O)[C@H]2C(=O)N1Cc1ccccc1 | 4.47 µM (active) | 
Cc1noc(C)c1S(=O)(=O)N(C)C[C@H]1OCCCC[C@@H](C)Oc2ccc(NC(=O)CCCN(C)C)cc2C(=O)N([C@H](C)CO)C[C@@H]1C | inactive | 
Clc1ccc(-c2cc(-c3ccccn3)on2)c(Cl)c1 | 5.62 µM (active) | 
CC1(C(=O)Nc2ccccc2Br)CCN1C(=O)CC1CC1 (stereo not drawn) | inactive | 
O=C(NC(Nc1nc2ccc([N+](=O)[O-])cc2s1)(C(F)(F)F)C(F)(F)F)c1ccccc1 | inactive | 
Cc1ccc(C(=O)NCCNS(=O)(=O)c2ccccc2)cc1 | inactive | 
O=C1NC(Cc2ccccc2)c2nc3ccc(Br)cc3c(=O)n2-c2cc3ccccc3cc21 (stereo not drawn) | inactive | 
COc1ccc(C(CNC(=O)COc2ccc([N+](=O)[O-])cc2)N2CCCCC2)cc1 (stereo not drawn) | inactive | 
CSc1ncnc2c1ncn2CCCNCC(C)c1ccccc1 (stereo not drawn) | inactive | 

Compound | Potency | activity change, negative = inhibition
CCc1nc2ccc(C(=O)NC3CCN(Cc4ccccc4)CC3)cn2c1N(CC)CCOC | inactive | 
CC(=O)N1CCC(C(=O)OCc2ccc(Cl)cc2)(c2ccccc2)CC1 | 10 µM (active) | 
O=c1[nH]n(-c2ccc([N+](=O)[O-])cc2)c(=O)c2ccccc12 | 5.01 µM (active) | 
C[C@@H]1CN([C@H](C)CO)C(=O)CCCn2cc(nn2)CO[C@H]1CN(C)S(C)(=O)=O | inactive | 
CC(=O)Nc1ccc(-c2ccnc3c2CC(C(=O)NC(C)C)O3)cc1 (stereo not drawn) | inactive | 
CCc1ccccc1NC(=O)NCCN1CCCCC1 | inactive | 
Cc1ccc(S(=O)(=O)N(Cc2nc(-c3ccc(Cl)cc3)no2)C2CCCCC2)cc1 | 10 µM (active) | 
CCOC(=O)C1=C(C)Nc2nc3ccccc3n2C1c1cccs1 (stereo not drawn) | inactive | 
CC1CCc2sc(C(=O)N/N=C/C3CCCCC3)cc2C1 (stereo not drawn) | inactive | 
CCN(CC)CCN(C(=O)c1ccc2c(c1)CCCC2)c1nc2c(OC)cccc2s1 | 11.2 µM (active) | 
O=C(CSc1ncn[nH]1)Nc1nc2c(F)c(F)c(F)cc2s1 | inactive | 
Cc1cn([C@H]2C[C@H](O)[C@@H](/C=C/C(=O)NCCCc3ccccc3)O2)c(=O)[nH]c1=O | inactive | 
CCc1cc(C(=O)c2ccc(OC)cc2)c(NC(=O)CN2CCN(C)CC2)s1 | 4.47 µM (active) | 
Cc1cc2nc(NC(=O)c3ccc(S(=O)(=O)N4CCOCC4)cc3)sc2cc1C | inactive | 
CCOc1ccc(CNC(=O)C2CCN(c3nnc(-n4cccc4CNc4ccc(C)cc4)s3)CC2)cc1OC | inactive | 
CC1(C)OC(=O)C2=C(C[C@@H](C3CC3)O[C@H]2c2ccc(Cl)cc2)O1 | inactive | 
COC(=O)C(Cc1c[nH]c2ccccc12)NC(=O)CCNC(=O)c1ccco1 (stereo not drawn) | inactive | 
CN1CCN(c2ncc3c(n2)CC(c2ccccc2F)CC3=O)CC1 (stereo not drawn) | 3.98 µM (active) | 
COc1ccc(CN2C(=O)C(CC(=O)NC3CCCCC3)CC(C(=O)N3CCOCC3)=C2C)cc1 (stereo not drawn) | inactive | 
Cc1cccnc1NC(=O)CSc1nnc(COc2ccc(C(C)C)cc2)n1C | inactive | 
O=C(NCc1cccnc1)c1cc(C2CCCCN2C(=O)CCc2ccccc2)on1 (stereo not drawn) | inactive | 
CCCCCCSc1ccc([C@@H]2[C@@H]3C(=O)N(CC)C(=O)[C@@H]3[C@]3(C(=O)OC)CCCCN23)cc1OC | 11.2 µM (active) | 

Compound | Potency | activity change, negative = inhibition
C[C@H](NC(=O)CC[C@H]1O[C@@H](n2ccc(=O)[nH]c2=O)[C@H](O)[C@@H]1O)c1cccc2ccccc12 | inactive | 
NC(=O)c1ccc(NC(=O)COC(=O)C(Cc2ccccc2)NC(=O)c2ccccc2)cc1 (stereo not drawn) | inactive | 
O=C1OCCN1C(=O)[C@H]1[C@H](c2ccc(Cl)cc2)C(c2cccc(Cl)c2)=NN1c1ccc(Br)cc1 | 7.94 µM (active) | 
COc1ccc(NC(=O)C2Cc3c(-c4cccc(NC(C)=O)c4)ccnc3O2)cc1OC (stereo not drawn) | inactive | 
O=C(COC(=O)c1ccc(S(=O)(=O)N2CCCCCC2)cc1)Nc1ccccc1C(F)(F)F | inactive | 
Cc1cccc(C)c1NC(=O)C(c1cccc2ccccc12)n1c(=O)c(-c2ccco2)nc2ccccc21 (stereo not drawn) | inactive | 
COc1ccc(CC(=O)N/N=C/c2cc([N+](=O)[O-])cc(Br)c2O)cc1 | inactive | 
CCN(CC(=O)Nc1ccc(NC(C)=O)cc1)C(=O)C1CC(=O)N(c2ccc3c(c2)OCCO3)C1 (stereo not drawn) | inactive | 
CCOC(=O)N1CCN(C(=O)c2nn(-c3ccc(C)cc3)c(=O)c3c2c2ccccc2n3C)CC1 | inactive | 
COc1ccccc1NS(=O)(=O)c1ccc(C)c(C(=O)NCC(c2ccco2)N(C)C)c1 (stereo not drawn) | inactive | 
Cc1cccc(S(=O)(=O)N(C)C[C@H]2OCc3cnnn3CCCC(=O)N([C@@H](C)CO)C[C@H]2C)c1 | inactive | 
Cn1cnc(S(=O)(=O)N2C[C@@H](O)COC[C@@H]3O[C@H](CC(=O)NC4CCC4)CC[C@H]32)c1 | inactive | 
O=C(Nc1ccc(Br)cc1)c1ccc(Br)c(S(=O)(=O)NCc2ccccc2)c1 | 10 µM (active) | 
Cc1ccc(NNC(=O)C2CCC2)cc1C | 6.31 µM (active) | 
Cc1cccc(CN2CCN(C3CN(Cc4cn(Cc5cc(C)cc(C)c5)nn4)S(=O)(=O)C3)CC2)c1 (stereo not drawn) | inactive | 
COc1ccc(C(O)c2nc(-c3ccc4c(c3)OCO4)cs2)cc1 (stereo not drawn) | inactive | 
O=[N+]([O-])c1ccc(N2CCN(S(=O)(=O)c3ccccc3)CC2)cc1N1CCc2ccccc2C1 | inactive | 
C[C@@H]1CN([C@H](C)CO)C(=O)CCCn2nncc2CO[C@@H]1CN(C)C(=O)OCc1ccccc1 | inactive | 
CCc1ccccc1OCC(=O)Nc1ccc(C)c(S(=O)(=O)N2CCCCCC2)c1 | 8.91 µM (active) | 
COc1ccc(-c2cn3cccnc3n2)cc1 | inactive | 
O=C(c1ccccc1)N1CCN(c2cc(-c3ccccc3)nc3cc(-c4cccc(Cl)c4)nn23)CC1 | inactive | 
CCCCOc1ccc(CSC(=N)N)cc1[N+](=O)[O-] | inactive | 

Compound | Potency | activity change, negative = inhibition
COc1ccc(CCC(=O)NCCc2csc(-c3ccc(Cl)cc3)n2)cc1 | 10 µM (active) | 
CCCCNC(=O)c1ccc(-n2c(=S)[nH]c3ccccc3c2=O)cc1 |  | 11.5% [at 7.66 µM] (inactive)
CC(OC(=O)c1cccc(S(=O)(=O)N2CCOCC2)c1)C(=O)NCC1CCCCC1 (stereo not drawn) | inactive | 
Cc1ccc(S(=O)(=O)N(CC(=O)N2CCc3ccccc3C2)c2cccc(Cl)c2)cc1 | 8.91 µM (active) | 
O=C(NCc1cccc(C(F)(F)F)c1)c1ccc2sc(COCCO)nc2c1 | inactive | 
COc1ccc(NC(=O)CCCOc2ccc(C(C)=O)cc2)cc1S(=O)(=O)N1CCCCC1 | inactive | 
CN(Cc1ccccc1)C(=O)COc1ccccc1 | inactive | 
C[C@H]1CN([C@@H](C)CO)C(=O)CCCn2cc(nn2)CO[C@@H]1CN(C)S(=O)(=O)c1ccccc1C#N | inactive | 
CCN(CC)C(=O)CN(c1cccc(OC)c1)S(=O)(=O)c1ccc(C)cc1 | inactive | 
Cc1csc(NC(=O)c2ccc(C)s2)n1 | inactive | 
Cc1ccc(CNC(=O)CN2CCN(Cc3ccc(Cl)cc3)C2=O)cc1 | 7.94 µM (active) | 
O=C(c1nnc(-c2ccc(Cl)cc2)o1)C1CCCC1 | inactive | 
CSc1ccc(CCNC(=O)C2CCN(c3nnc(-n4cccc4)s3)CC2)cc1 | inactive | 
Cc1ccc(NC(=O)CCNS(=O)(=O)c2ccc3c(c2)oc(=O)n3C)cc1C | inactive | 
CN(C)CCCNC(=S)N1CCN(c2nc(-c3ccccc3)cs2)CC1 | 3.98 µM (active) | 
CCN(CC)S(=O)(=O)c1ccc(N2CCCC2)c(NS(=O)(=O)c2cccs2)c1 | inactive | 
CCC[C@@H]1C[C@@]1(CCC)[C@@H](NC(=O)c1ccccc1)c1ccc(C(=O)OC)cc1 | 5.01 µM (active) | 
CCc1ccccc1NC(=O)/C(=C/c1ccccc1)c1ccccc1 | 11.2 µM (active) | 
CC1(C(=O)NS(=O)(=O)C2CC2)CCCN(C(=O)CSc2ccccc2)C1 (stereo not drawn) | inactive | 
CC(C)CCNC(=O)c1[nH]c(C(F)(F)F)nc1-c1ccccc1 | inactive | 
Cc1ccc(S(=O)(=O)NCCC(=O)Nc2ccc(C)c(Cl)c2)cc1C | 7.08 µM (active) | 
CCN(CC)CCN(C)C(c1ccnc2ccccc12)c1nnnn1-c1ccc2c(c1)OCCO2 (stereo not drawn) | inactive | 
